Drawing on ChEMBL document CHEMBL4513216, “Probing the Open Global Health Chemical Diversity Library for Multistage-Active Starting Points for Next-Generation Antimalarials” (ACS Infect Dis, 2020), this text covers INHIBITION for 113 compounds.

Molecules are shown by their SMILES. The whole screen tested about 69,000 compounds, of which about 8,600 (12%) showed an effect of 50% or more. This excerpt belongs to a sample that is enriched for strong results.

The subject of this experiment is Plasmodium berghei. The experiment in a line: Screen against P. berghei liver stage (PbLuc), transformed with Luciferase, at 10uM. To be noted: tested at 10 uM. Type of experiment: functional, HepG2.
For the compound `CN1CCN(Cc2ccccc2Oc2cncc(C(N)=O)n2)CC1`, the INHIBITION came out at 4.82%.
Turning to `CCN(C)c1ncc2c(c1C(=O)O)CCN(C1CCOC1)C2` (stereo not drawn), the INHIBITION was determined as 33.4%.
For `Cc1cnc(NC(=O)N2CCCC2)s1`, the INHIBITION is reported as -1.58%.
Then `CN(C)CC(=O)N1C[C@@H]2CC[C@H](Oc3ccccc3)[C@@H]2C1`, with -21.4%; and `Cc1noc(C)c1C1CCCN1C(=O)c1cn2ccsc2n1` (stereo not drawn), with 12.9%; and `CN(Cc1noc(C2CC2)n1)C1CCN(CCc2cnn(C)c2)C1` (stereo not drawn), with 11.2%.
For `CCn1c(CC2CCN(S(=O)(=O)Cc3ccccc3)CC2)nn(C)c1=O` the value was -28.1%.
For `Cc1nc(C2CCCN2C(=O)CCn2cncn2)no1` (stereo not drawn) the value was -85%; for `Cc1cnccc1-c1cc(NCCO)nc2[nH]ccc12`, 58%; for `CC(C)N(C)Cc1cnc2n1CCN(CCc1ccccc1)C2`, 8.47%.
For the compound `Cc1cc(NC(=O)C(C)N2CCN(c3ccc(C#N)cc3F)CC2)no1` (stereo not drawn), the INHIBITION is on record as 55%.
`CCC[C@H]1CN(Cc2ccccc2C#N)C[C@@H]1NS(C)(=O)=O`: the INHIBITION worked out at 49.3%.
For `CCn1cnnc1CNC(=O)NC(C)c1cccs1` (stereo not drawn) the value was 31%; for `COc1ccc2c(c1)OCC(CNC(=O)c1cc[nH]c1C)C2` (stereo not drawn), -3.83%.
Then `O=C(c1cccc2c1OCO2)N1CCC(N2CCCC2)CC1`, with -17.4%.
For `c1ccc(OC2COC3(CCN(CC4CC4)CC3)C2)nc1` (stereo not drawn) the value was 53.2%; for `Cc1cccc(NC(=O)[C@@H]2CCCN2CC(=O)Nc2ccccc2)n1`, 76.5%.
As for `CC1CCCCN1C(=O)COc1nc(C(C)(C)C)no1` (stereo not drawn), the INHIBITION is recorded as -29.2%.
For `COCCc1noc(CN2CCN(c3ccc(OC)cc3)C(=O)C2C)n1` (stereo not drawn) the value was 3.3%; for `Cc1cnn(C2CCCN(C(=O)c3ccc(OCC4CC4)nc3)C2)c1` (stereo not drawn), 13.483%; for `c1cnc(NCc2cncc3c2CCN(Cc2ccoc2)C3)nc1`, 19.4%.
As to `C=C(C)Cn1c(=O)nc(N)c2c(-c3ccc(OC)cc3)csc21`, the INHIBITION stood at 33.2%.
For `O=C(c1cc(Cl)c[nH]1)N1CCCC(c2cc(C(F)(F)F)[nH]n2)C1` (stereo not drawn) the value was 88.2%.
Regarding `CCC(=O)NS(=O)(=O)c1cccnc1Nc1cccc(Cl)c1Cl`, the INHIBITION was 42.6%.
Then `CNc1cc(C2CN(C(=O)c3cscn3)CCO2)nc(C)n1` (stereo not drawn), with 26.7%; and `Cc1nc(NC2CC2)c2c(n1)c(C)nn2C`, with 29.3%.
Then `CN1CCN(C2CCN(c3ccnc(-c4ccccc4)n3)CC2)C1=O`, with 91.1%; and `O=C(c1ccncn1)N1CCC[C@]2(C[C@@H](OCc3ccccn3)CO2)C1`, with 43.9%; and `N#Cc1cccnc1Nc1ccc(N2CCC(C(N)=O)CC2)cc1`, with 45.2%.
For `COc1ccc(C(C)Nc2ncc(C(N)=O)cc2Cl)cc1OC` (stereo not drawn) the value was -59.5%.
Consider `CC(c1cc(O)nc(NC2CCCC2)n1)n1ncc2ccccc2c1=O` (stereo not drawn), for which the INHIBITION is reported as 4.8%.
As to `Cc1noc([C@@H]2C[C@H]3OCC[C@H]3N(C(C)C)C2)n1`, the INHIBITION is -18.2%.
For `Cc1ccc(N2CCCC(NCc3nnc(-c4ccco4)o3)C2)nn1` (stereo not drawn) the value was 11.94%; for `CCc1ccc(O)c(C(=O)NC2CCN(S(=O)(=O)CC)CC2)c1`, 44.2%; for `Cc1nc(NS(=O)(=O)c2cc(C)c(Br)cc2C)no1`, 49.4%.
As for `Cc1cc(N2CCC(N(C)C(=O)c3ccccc3F)CC2)nc(C)n1`, the INHIBITION is given as 56.1%.
Then `Cc1nn(C)c(Cl)c1C1CCCN1Cc1nnc(C2CC2)o1` (stereo not drawn), with -31.1%; and `CCCC(=O)Nc1ccc(CC(=O)N(C)CCc2cn[nH]c2)cc1`, with 17.3%; and `Cc1cc(C)n(Cc2cccc(C(=O)NCCSCC(C)(C)O)c2)n1`, with 0.426%.
For `CCc1noc(C2CCCCN2C(=O)c2ccn(C3CCCC3)n2)n1` (stereo not drawn) the value was 6.32%; for `Cc1cnn(C2CCCN(C(=O)CCCn3ccnc3C)C2)c1` (stereo not drawn), 9.54%.
For `Cc1nc(CN2CCC(N(C)Cc3nnc(C4CC4)n3C)C2)oc1C` (stereo not drawn), the INHIBITION was found to be 16.8%.
Regarding `O=C1NCC2(CCC(C(=O)N3CCCC(O)C3)CC2)Oc2ccccc21` (stereo not drawn), the INHIBITION was determined as 8.72%.
Consider `Cc1sc2nc(CCN)nc(N3CCN(S(C)(=O)=O)CC3)c2c1C`, for which the INHIBITION is 67.5%.
Turning to `COc1ccc(-c2nc(CCNC(=O)NCC3CCOC3)co2)cc1` (stereo not drawn), the INHIBITION was 1.04%.
For `CNC(=O)Cn1c(-c2ccco2)nn(-c2ccccc2OC)c1=O`, the INHIBITION is reported as 59.5%.
For `Cc1ccc(NC(=O)N2CCCC(N(C)C)C2)c(Br)c1` (stereo not drawn) the value was 15.1%; for `CC(C)Nc1cccc(CC2CCN(S(C)(=O)=O)CC2)n1`, 41.2%.
For `COC(=O)CC(NC(=O)c1cccc(N2CCCC2=O)c1)c1cccs1` (stereo not drawn), the INHIBITION was 62.8%.
Then `Cc1cc(C(=O)N2C[C@@H]3CC[C@H]2CN(C)C3)ccc1Cl`, with 18.2%; and `N#CCSCCCN1CCN(C(=O)c2cccc(Cl)c2)CC1`, with 10.7%.
With `CN(C)c1nccc(N2CCO[C@H]3CN(Cc4nccn4C)C[C@H]32)n1`, the INHIBITION turned out to be 80.2%.
For `CN1CCn2c(-c3ccccc3)cnc2C12CCN(CC1CC1)CC2`, the INHIBITION is given as 29.8%.
Then `CCCn1nc2c(cc1=O)CN(c1ncnc3ccsc13)CC2`, with 91.9%.
For `CN(C)c1ccc(CC2CCN(c3cnccn3)CC2)nn1` the value was -18.8%; for `COC(C)(C)CC(C)NCc1cc(-c2ccco2)on1` (stereo not drawn), 29.2%.
For `O=C(c1ccccn1)N1CCN(C(c2ccccc2)C(F)(F)F)CC1` (stereo not drawn) the value was 51.7%; for `CN1C(=O)CO[C@H]2CCN(C(=O)Cc3ccc4c(c3)CCCC4)CC[C@@H]21`, 10.65%.
Turning to `COc1cccc(OCC2CCCN(Cc3ccncc3)C2)c1` (stereo not drawn), the INHIBITION amounted to 1.74%.
For the compound `c1cc(-c2nc3c(c(NCCn4ccnn4)n2)CCNCC3)ccn1`, the INHIBITION is recorded as 72.1%.
Then `CC(C)(CN1CCC(Cc2cccc(C(=O)O)c2)C1)N1CCOCC1` (stereo not drawn), with 1.71%; and `CC(C)c1nccn1-c1nccnc1C1CCCN1Cc1ccccc1` (stereo not drawn), with 28.5%.
As for `COc1ccc(Cl)cc1CC(=O)NS(=O)(=O)c1ccc(C(N)=O)cc1`, the INHIBITION was -18%.
Then `O=C(c1cc(F)cc2[nH]cnc12)N1CCCC1Cn1cccn1` (stereo not drawn), with 39.7%; and `NCCc1c(-c2ccc(F)cc2)[nH][nH]c1=O`, with 39.1%.
Then `Cc1cc(C(=O)N2C[C@@H]3C(CN(C)CCCn4cccn4)[C@@H]3C2)c(C)o1` (stereo partly drawn), with 52.6%; and `Cc1nc(CO[C@@H]2CN(Cc3nccs3)[C@@H]3COC[C@@H]32)cs1`, with -56.3%; and `CN(C)C(=O)c1cn[nH]c1C1(C)CCN(c2ncccn2)CC1`, with 12.45%.
`COCCc1nnc(NC(=O)Cc2ccccc2Cl)o1`: the INHIBITION was 35.1%.
`Cc1cc(C)n(CC(=O)N2CCC(c3ccn4nccc4n3)CC2)n1`: the INHIBITION is 19.5%.
Regarding `Nc1ccc(C(=O)N2CCC(Oc3cccc(C(F)(F)F)c3)CC2)cn1`, the INHIBITION was 29.8%.
Then `COc1cccc(-c2nc3c([nH]2)CCNC3)c1F`, with 61%; and `CN(CCc1ccccn1)C(=O)Nc1cccnc1N1CCCC1`, with 44.7%; and `c1cnc(N2CCO[C@H]3CN(Cc4cc[nH]n4)C[C@H]32)cn1`, with -15.3%.
For the compound `CC(=O)NCCc1cc(N2CCN(C(C)=O)CC2)nc(C2CC2)n1`, the INHIBITION was determined as 43.8%.
For `CS(=O)(=O)c1ccc(CN2CCCCC2c2cccc(F)c2)cc1` (stereo not drawn) the value was 34%; for `CS(=O)(=O)N1C[C@H]2CC[C@@H](C1)N(C(=O)Cn1nc3ccccc3n1)C2`, 21.7%.
Regarding `Cc1cccc(CN2CCN(C(=O)c3cccnc3O)CC2)c1`, the INHIBITION was determined as 11.2%.
As to `COCCc1nnc(NC(=O)CSCc2ccccc2)o1`, the INHIBITION was 2.84%.
Consider `NC(=O)C1(c2cnccn2)CCCN1Cc1ccc(Cl)c(F)c1` (stereo not drawn), for which the INHIBITION was found to be -6.3%.
Then `CCOCCc1nc(Cc2ccccc2)n[nH]1`, with 10.3%; and `N#Cc1cccc(CS(=O)(=O)NCC(O)Cc2ccccc2)c1` (stereo not drawn), with 30.8%.
For `O=C(NCCCN1CCOCC1)C(OC1CCCC1)c1ccccc1` (stereo not drawn) the value was -12.1%; for `Cc1noc(C)c1CN1CCn2c(CN3CCN(C)CC3)cnc2C1`, 21.6%.
For `COc1cc(-c2noc(C(CC(C)C)N3CCCCC3=O)n2)ccn1` (stereo not drawn) the value was 34.1%; for `N#Cc1cccnc1OC1CCN(S(=O)(=O)c2ccc(F)c(Cl)c2)CC1`, 64.3%; for `O=C(O)c1ccccc1CN1CCC(c2ccnc3ccnn23)CC1`, -9.32%.
In the case of `CC/N=c1\nc(NCC)nc2n1C(O)(Nc1cccc(Cl)c1Cl)CS2` (stereo not drawn), the INHIBITION is given as 28.6%.
Then `CCOCC(=O)N1CC[C@@H]2O[C@@H](C)C[C@H]2C1`, with 43.9%.
Then `Cc1nccn1C1CCCN(C(=O)c2cnn(C)c2C2CC2)C1` (stereo not drawn), with -3.58%; and `CC(C)(O)CN1CCN(C(=O)c2ccc3c(c2)COC3)CC1`, with -1.14%.
Regarding `COCCNC(=O)c1ccc2c(=O)n3c(nc2c1)CCCCCC3`, the INHIBITION was determined as 55.4%.
Then `O=C1CCSCC(C(=O)N2CCCCC2)N1` (stereo not drawn), with -18.3%; and `Nc1nc(C(=O)NCC2CCC3(CCNCC3)CO2)cs1` (stereo not drawn), with 55.6%; and `CC(C)NC(=O)Nc1ncc(-c2cccnc2)s1`, with -42.9%.
For `CC1(C)CC(N(Cc2ccncc2)Cc2cccnc2)CC(C)(C)N1` the value was 50.1%; for `O=C(NCc1nc(C2CC2)no1)N1CCOC(c2cccc(F)c2)C1` (stereo not drawn), 53.6%; for `O=C(CCN1CCCCCC1c1ccco1)N1CCOCC1` (stereo not drawn), 19.5%.
For `Cc1csc(C2CCCCN2C(=O)c2cc(C3CC3)[nH]n2)n1` (stereo not drawn) the value was 13.6%.
`Cc1cc(C)c(CNC(=O)NCCNc2cnccn2)c(=O)[nH]1`: the INHIBITION stood at 73%.
Then `CCN(CC)C(=O)Nc1ccc(C(=O)N(C)C)c(C)c1`, with 19.7%.
Then `C[C@@H](NCc1cccc(Cl)c1)c1onc(-c2ccc(F)cc2)c1C(=O)O`, with -3.58%.
Then `CN1CCCC(c2ccc(N3CCOCC3)cn2)C1` (stereo not drawn), with -2.48%.
Consider `c1cc2c(cc1CN1C[C@@H]3COC[C@@H](N4CCCC4)[C@@H]3C1)OCO2`, for which the INHIBITION is given as 39.4%.
For the compound `O=C(NC1CC1)N1CCc2ncnc(-c3ccncc3)c2CC1`, the INHIBITION is reported as -17%.
Then `O=c1c2sccc2nc2n1CCN(Cc1ccccc1C(F)(F)F)CC2`, with 92.9%.
In the case of `Cc1cc(C[S+]([O-])CC(=O)NCc2cccc(Cl)c2)no1` (stereo not drawn), the INHIBITION is given as 49.8%.
`Cc1cc(C2CCCCCN2Cc2cn(C)nc2C)no1` (stereo not drawn): the INHIBITION stood at 6.32%.
For `CC(C)NC(=O)N1CC(=O)c2sc(Nc3ccc(C#N)cc3)nc2C1` the value was 61.9%; for `Cc1nnc(CN2CCN(CCOc3ccccc3C#N)CC2)n1C`, 21.2%.
Then `COCCN1CCC2(COCCN(Cc3ccc4c(c3)OCO4)C2)C1` (stereo not drawn), with 46.7%.
`COc1nc(C)c(C(=O)NCc2cc(N3CCOCC3)ncn2)s1`: the INHIBITION turned out to be 34%.
Then `O=C(c1ccc(Cl)cc1)N1CCC(N2CCOC2=O)CC1`, with 41.6%.
